From PubChem BioAssay
Active and inactive are the calls of the source.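 How the source made its calls, unless noted: active means inhibition of the reporter signal at or above 50%; inactive means inhibition below 50%.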

Columns and labels:
[1] = inhibitors of TNFa-induced NFkB p65 translocation, primary screen, imaging, HUVEC, MLSMR starter and 10KST1 sets (AID 438;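 active means inhibition above 20% together with a positive visual image hit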;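 further: compound added about 3h40 before a 20 min TNFalpha stimulation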;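 on inhibition: signal is the nuclear over cytoplasmic p65 intensity ratio per well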); conditions: HUVEC TNFa-induced p65 nuclear translocation; cell count: measured here: nuclei count (cytotoxicity indicator), at 2.08 µM; inhibition: at 2 µM, stronger effect = higher value, 0% TNFa-plus-vehicle, 100% no-TNFa wells
[2] = reduction of polyQ htt aggregates in cells – imaging, exon1htt(103Q)mCFP cells, high-content imaging, primary screen (AID 483;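 active means visual image review flags a hit and inhibition of aggregation exceeds 20%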;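 further: compound exposure lasted 3 days before fixation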;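 on nuclei count: percent of the per-plate median nuclei count of sample wells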); conditions: exon1htt(103Q)mCFP cell line, aggregate imaging, at 2 µM; inhibition of aggregation: stronger effect = higher value; nuclei count: measured here: cell count, toxicity
[3] = endothelial E-selectin expression blockers – imaging, HUVEC, immunofluorescence, MLSMR starter and 10KST1 sets, primary screen (AID 487;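 active means visually confirmed hit in the image check and inhibition above 20%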;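 on inhibition: signal is fraction of cell area covered by stained E-selectin grains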;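 on nuclei count: 100% = median nuclei count of all wells on the same plate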); conditions: HUVEC TNFalpha-induced E-selectin immunofluorescence imaging, at 2 µM; inhibition: stronger effect = higher value; nuclei count: measured here: cell number, toxicity
[4] = biological target: Voltage-gated potassium channel subunit beta-2 (Rattus norvegicus) (UniProt P62483); assay: inhibitors of rat Kvbeta2 reductase activity – biochemical, NADPH fluorescence, primary screen (AID 622;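 active means fluorescence slope higher than the sample average by over 3 SD, cut at about -0.22 in these data, passing the limit was not always enough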;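 further: slope of raw intensity against log time taken from 70 to 1610 s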); conditions: recombinant KvBeta, 4-cyanobenzaldehyde reduction, at 10 µM, stronger effect = higher value
Sequence of Voltage-gated potassium channel subunit beta-2 (Rattus norvegicus) (P62483 whole entry, looked up): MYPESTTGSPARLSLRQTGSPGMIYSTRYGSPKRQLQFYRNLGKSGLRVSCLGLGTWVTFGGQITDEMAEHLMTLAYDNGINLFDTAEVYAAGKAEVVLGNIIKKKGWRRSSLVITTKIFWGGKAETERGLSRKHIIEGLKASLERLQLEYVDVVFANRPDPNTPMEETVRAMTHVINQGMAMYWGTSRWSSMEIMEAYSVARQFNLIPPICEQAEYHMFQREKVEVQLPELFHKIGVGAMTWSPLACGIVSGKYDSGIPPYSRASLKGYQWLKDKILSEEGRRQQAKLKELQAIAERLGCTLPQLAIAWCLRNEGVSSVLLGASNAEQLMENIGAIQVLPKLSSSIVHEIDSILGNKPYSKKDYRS

[5] = biological target: Voltage-gated potassium channel subunit beta-2 (Rattus norvegicus) (UniProt P62483); assay: enhancers of rat Kvbeta2 NADPH turnover – biochemical, NADPH fluorescence, primary screen (AID 623;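 active means NADPH fluorescence slope more negative than the mean of all samples by about 3 SD, 99.7% confidence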;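 further: fluorescence intensity change per second fitted from 20 to 320 s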); conditions: Recombinant KvBeta, NADPH fluorescence decrease slope, 10 min; at 10 µM; stronger effect = lower value
[6] = biological target: Muscarinic acetylcholine receptor M4 (Homo sapiens) (UniProt P08173); assay: M4-linked GIRK flux change, two-sided – cell-based, HEK293 M4/GIRK, thallium flux, BTC-AM, M4 allosteric agonist project, primary screen (AID 625;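 active means fluorescence slope after compound addition differing from the mean of all tested samples at 99.7% confidence, mostly higher but some lower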;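 further: thallium influx through GIRK channels coupled to M4 in HEK293 cells with BTC-AM dye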); conditions: at 10 µM, actives lie on both sides
Sequence of Muscarinic acetylcholine receptor M4 (Homo sapiens) (P08173 whole entry, looked up): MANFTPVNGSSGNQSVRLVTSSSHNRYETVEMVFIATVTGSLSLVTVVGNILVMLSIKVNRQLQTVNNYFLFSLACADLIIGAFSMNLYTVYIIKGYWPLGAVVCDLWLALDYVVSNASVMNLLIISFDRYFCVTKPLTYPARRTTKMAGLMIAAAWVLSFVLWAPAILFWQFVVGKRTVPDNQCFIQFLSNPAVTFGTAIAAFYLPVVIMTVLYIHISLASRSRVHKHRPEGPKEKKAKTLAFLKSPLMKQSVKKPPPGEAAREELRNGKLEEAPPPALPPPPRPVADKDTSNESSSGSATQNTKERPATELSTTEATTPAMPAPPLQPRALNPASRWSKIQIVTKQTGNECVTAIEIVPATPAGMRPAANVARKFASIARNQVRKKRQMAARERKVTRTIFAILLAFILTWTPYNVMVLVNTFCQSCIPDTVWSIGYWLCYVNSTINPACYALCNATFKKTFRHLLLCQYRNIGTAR

[7] = blockers of RIG-like receptor reporter activation – cell-based, Sendai virus stimulus, luciferase, 10K MLSCN set, TLR/RLR signaling modifier project, primary screen (AID 602276;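 active means inhibition at or above 50% at 10 µM; inactive means inhibition below 50%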;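 further: firefly luciferase from ISG56 promoter only with Renilla not read in this screen; 0% = Sendai virus plus DMSO and 100% = medium plus DMSO without virus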); conditions: HEK293 RL24 IRF3 luciferase reporter, at 10 µM, stronger effect = higher value
[8] = TLR3 IRF3 reporter activation blockers – cell-based, poly I:C stimulus, luciferase, 10K MLSCN set, primary screen (AID 602277); conditions: HEK293-TLR3 RL24 IRF3 luciferase reporter, at 10 µM, stronger effect = higher value

Row | SMILES | cell count [1] | inhibition [1] | inhibition of aggregation [2] | nuclei count [2] [%] | inhibition [3] | nuclei count [3] [%] | fluorescence slope [4] | NADPH fluorescence slope [5] | fluorescence slope [6] | inhibition [7] | inhibition [8]
1 | O=C(CN1C(=O)c2ccccc2C1=O)NCC1COc2ccccc2O1 (centres undefined) | 403 | -0.8% (inactive) | 12.6% (inactive) | 101 | 50.3% (inactive) | 75.3 | -0.477 (inactive) | 9.2e-05 (inactive) | 0.00703 (inactive) | -12.5% (inactive) | -10.2% (inactive)
2 | O=C(NCc1n[nH]c(=S)n1-c1ccc(F)cc1)c1ccco1 | 711 | -16.8% (inactive) | -0.3% (inactive) | 102 | -72.4% (inactive) | 126 | -0.463 (inactive) | -2.7e-05 (inactive) | 0.00529 (inactive) | 12.1% (inactive) | 13.9% (inactive)
3 | Cc1ccc2[nH]c(=O)c(CN(CCc3ccccc3)Cc3nnnn3CC3CCCO3)cc2c1 (centres undefined) | 676 | -10.2% (inactive) | 0.9% (inactive) | 105 | 75.6% (active) | 112 | -0.498 (inactive) | -7e-06 (inactive) | 0.00636 (inactive) | -7.83% (inactive) | -6.03% (inactive)
4 | Cc1nc(C)c(C(=O)Nc2ccc(C)c(F)c2)o1 | 600 | -4.5% (inactive) | 19.4% (inactive) | 97.5 | -2.7% (inactive) | 120 | -0.335 (inactive) | -5.2e-05 (inactive) | 0.00567 (inactive) | 4.25% (inactive) | -10.3% (inactive)
5 | CCCCOc1ccc(-c2nnn(CC(=O)Nc3ncc(CC(=O)OCC)s3)n2)cc1 | 613 | 36.4% (active) | 18.6% (inactive) | 108 | -79% (inactive) | 79.4 | -0.4 (inactive) | 6.8e-06 (inactive) | 0.00855 (inactive) | 13.5% (inactive) | 23.8% (inactive)
6 | Cc1c(C(=O)O)oc2ccc(S(=O)(=O)NCc3ccccc3)cc12 | 675 | -4.8% (inactive) | 21.7% (inactive) | 108 | -38.4% (inactive) | 110 | -0.432 (inactive) | 4.7e-05 (inactive) | 0.00586 (inactive) | -0.0664% (inactive) | 11.8% (inactive)
7 | CCN(CCCNC(=O)c1cn(CC)c2ccc(S(=O)(=O)N(C)C)cc2c1=O)c1cccc(C)c1 | 587 | -12.9% (inactive) | 23.2% (inactive) | 106 | -62.7% (inactive) | 116 | -0.475 (inactive) | 8.6e-05 (inactive) | 0.00589 (inactive) | 5.55% (inactive) | 3.96% (inactive)
8 | COc1cc2[nH]c(=O)n(CCCCCC(=O)NCCCN3CCCC3=O)c(=O)c2cc1OC | 703 | -23.7% (inactive) | 3.9% (inactive) | 102 | -42.1% (inactive) | 124 | -0.457 (inactive) | -7.1e-05 (inactive) | 0.0052 (inactive) | 13.3% (inactive) | 22.1% (inactive)
9 | N#CC(C(=O)CCN1C(=O)C2CC=CCC2C1=O)c1nc2ccccc2[nH]1 (centres undefined) | 286 | -5.7% (inactive) | 4.5% (inactive) | 93.8 | -88.1% (inactive) | 123 | -0.524 (inactive) | 5.4e-05 (inactive) | 0.00584 (inactive) | 18.4% (inactive) | 17.1% (inactive)
10 | Cc1cccc(N2CCN(S(=O)(=O)c3ccc4c(c3)CCC(=O)N4)CC2C)c1 (centres undefined) | 322 | 4.7% (inactive) | 8.5% (inactive) | 123 | -29.6% (inactive) | 126 | -0.453 (inactive) | -0.00034 (inactive) | 0.00513 (inactive) | 10.8% (inactive) | 19.1% (inactive)
11 | Nc1nonc1NC(=O)CSc1nc2ccccc2s1 | 519 | -8.4% (inactive) | 39.8% (active) | 61.2 | -50.5% (inactive) | 103 | -0.515 (inactive) | -0.000124 (inactive) | 0.00565 (inactive) | -7.11% (inactive) | 15.4% (inactive)
12 | O=C(Nc1ccc(F)cc1)c1cccc2c1C(=O)N(Cc1ccccn1)C2 | 811 | 2.1% (inactive) | 4.1% (inactive) | 98.1 | -108% (inactive) | 126 | -0.576 (inactive) | -3e-05 (inactive) | 0.00591 (inactive) | 0.0917% (inactive) | -22.2% (inactive)
13 | COc1ccc(-c2cn3cc(C)ccc3n2)cc1OC | 442 | -10.5% (inactive) | -3.3% (inactive) | 103 | -4.7% (inactive) | 109 | -0.357 (inactive) | -3e-05 (inactive) | 0.00466 (inactive) | 29.4% (inactive) | -10.4% (inactive)
14 | Cc1cc(C)c2oc(=O)cc(CN3CCOCC3)c2c1 | 647 | 2% (inactive) | 4.4% (inactive) | 87.2 | -10.1% (inactive) | 99.8 | -0.551 (inactive) | 2.5e-06 (inactive) | 0.00519 (inactive) | 15.5% (inactive) | 25.5% (inactive)
